40 compounds from PubChem BioAssay (Tox21) can be followed below.

Records with an inconclusive call do not appear. Where a call stands in place of a potency, no number is given. The source made the active and inactive calls. The call rests on the fitted dose curve.

The assay can be described thus: p53 small molecule agonists, cell-based qHTS assay with rat liver microsomes (AID 1963578). As to conditions: HCT-116 p53RE-bla, beta-lactamase ratio, 16 h; series mostly up to 66 µM. The source says: U.S. Tox21 Program National Center for Advancing Translational Sciences [NCATS] Division of Preclinical Innovation [DPI] U.S. Environmental Protection Agency [EPA] National Institutes of Environmental Health Sciences [NIEHS] National Toxicology Program [NTP] U.S. Food and Drug Administration [FDA] Tox21 Assay Overview: p53, a tumor suppressor protein, is activated following cellular insult, including DNA damage and other cellular stresses. The activation of p53 regulates cell fate by inducing DNA repair, cell cycle arrest, apoptosis, or cellular senescence. The activation of p53, therefore, is a good indicator of DNA damage and other cellular stresses. […] The activation of the reporter gene under culture conditions can be detected by fluorescence intensity. This cell line was used to screen the Tox21 10K compound library in the condition of presence of rat liver microsomes and to identify agonists that activate the p53 signaling pathway after in vitro metabolic activation (Ooka et al., Archive of Toxicology 96:1975-1987, 2022).
Tox21 Assay Protocol Summary: The p53RE-bla cells were dispensed at 4,000cells/3ul/well in 1536-well black-clear bottom plates. After the assay plates were incubated at 37 C, 5% CO2 incubator for 5 hours, 23 nL of compounds dissolved in DMSO, positive controls or DMSO only was transferred to the assay plate. Following compound addition, 3 uL of rat liver microsomes (Molecular Toxicology, Boone, NC) at final concentration of 0.5 mg/mL and 1uL of Beta-Nicotinamide adenine dinucleotide 2-phosphate (NADPH) at final concentration of 0.5 mg/mL were transferred to the assay plate. The plates were incubated at 37 C for 16 hours. 1 uL of LiveBLAzer detection mixture was added to each well and the plates were incubated at room temperature in the dark for 2 h.
For `Nc1ncc([N+](=O)[O-])s1`, the Potency entry was “inactive”.
On to `O=C/C=C/c1ccccc1`, for which the Potency result was “inactive”.
`CCC(=O)C(CC(C)N(C)C)(c1ccccc1)c1ccccc1` (stereo not given): the Potency result is “inactive”.
The value for `N#CC(c1ccccc1)c1ccccc1` was “inactive”; that for `CC[N+](=O)[O-]` was “inactive”.
For the compound `Oc1cc(Cl)ccc1Cl`, the Potency result is “inactive”.
The entry for `O=C(Cl)/C=C/C(=O)Cl` is “inactive”; for `CCC[CH2][Sn]([Cl])([Cl])[Cl]` it is “inactive”.
With `C#CC(C)(C)NC(=O)c1cc(Cl)cc(Cl)c1`, the Potency entry is “inactive”.
`Nc1ccc(Cc2ccc(N)cc2)cc1`: the Potency entry was “inactive”.
For the compound `Clc1nc(Cl)nc(Cl)n1`, the Potency result was “inactive”.
The entry for `Cc1nn(-c2cc(NS(C)(=O)=O)c(Cl)cc2Cl)c(=O)n1C(F)F` is “inactive”; for `Nc1ccc(Cl)cc1N` it is “inactive”; for `CCOC(=O)N(C)N=O` it is “inactive”.
For `CCCCC(CC)C(=O)Cl` (stereo not given), the Potency entry was “inactive”.
For `Cc1ccc(N)cc1N`, the Potency result is “inactive”.
The entry for `S=C1NCCN1` is “inactive”; for `Cc1ccc(-c2nc3ccc(C)cn3c2CC(=O)N(C)C)cc1` it is “inactive”; for `Cc1cc(O)ccc1Cl` it is “inactive”.
The entry for `O=C1CCCO1` is “inactive”; for `NCC(O)c1ccc(O)cc1` (stereo not given) it is “inactive”; for `CCCN(CCC)c1c([N+](=O)[O-])cc(C(C)C)cc1[N+](=O)[O-]` it is “inactive”.
The value for `Clc1ccc(C(c2ccc(Cl)cc2)C(Cl)(Cl)Cl)cc1` was “inactive”; that for `O=C(NCc1cccnc1)Nc1ccc([N+](=O)[O-])cc1` was “inactive”; that for `CC(C)(C)C(=O)C(Cl)Cl` was “inactive”.
For `ClCC(Cl)CCl`, the Potency result was “inactive”.
The value for `c1ccc(-c2ccccc2)cc1` was “inactive”; that for `NC(=O)O` was “inactive”.
The value for `O=C(Cl)c1ccccc1` was “inactive”; that for `O=C(O)CC(O)(CC(=O)O)C(=O)O` was “inactive”; that for `ClCc1cccnc1` was “inactive”.
For `COC(=O)Cc1ccccc1`, the Potency result was “inactive”.
Turning to `C=CCCC#N`, the Potency entry was “inactive”.
Take `Nc1ccc(Cl)c(Cl)c1`: the Potency entry was “inactive”.
For the compound `O=C(NCO)NCO`, the Potency entry is “inactive”.
For the compound `COC(=O)c1ccccc1C(=O)OC`, the Potency entry was “inactive”.
Take `CC1CN1` (stereo not given): the Potency result is “inactive”.
The value for `[O-][Cl+2]([O-])O` was “inactive”.
The value for `COC(=O)C(Cl)C(=O)OC` was “inactive”; that for `CCCCCCCCCCCOC(=O)c1ccccc1C(=O)OCCCCCCCCCCC` was “inactive”.
